This is a sample that favours compounds with a hit; in the whole collection about 7.4% have one here.
Rab9 prom act – activators of Rab9 promoter; Huh7 Rab9 promoter-luciferase reporter, luminescence, 24 h; Potency, µM (top dose mostly 9.22 µM), inactives show at the highest dose activation, negative = inhibition, most hits filed as activators; 320,000 compounds, 2.8% hits; AID 485297; further: % of control where 0% means no effect; nearly all actives have a fitted effect of over 60% in size
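Luminescence from Amplite-detected luciferase (10 minutes, ambient) reports Rab9 promoter activation. Before that, stable Rab9-luciferase Huh7 cells (1500/well, reduced-serum OP-MEM I plus 10% FBS) were exposed to compound for 24 hours at 37C.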
FLuc modulator – counter-screen for miR-21 project: firefly luciferase inhibitors or activators. P08659. purified FLuc, Km substrates, luminescence inhibition. Potency, µM (highest dose often 57.5 µM), for the others: at the top dose activity change, negative = inhibition, most hits filed as inhibitors. 360,000 compounds, 6.9% hits. AID 588342;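 further: plate controls were vehicle for no effect and reference inhibitor for full effect; nearly all actives have a fitted effect of over 55% in size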
Target sequence (P08659 whole entry, looked up): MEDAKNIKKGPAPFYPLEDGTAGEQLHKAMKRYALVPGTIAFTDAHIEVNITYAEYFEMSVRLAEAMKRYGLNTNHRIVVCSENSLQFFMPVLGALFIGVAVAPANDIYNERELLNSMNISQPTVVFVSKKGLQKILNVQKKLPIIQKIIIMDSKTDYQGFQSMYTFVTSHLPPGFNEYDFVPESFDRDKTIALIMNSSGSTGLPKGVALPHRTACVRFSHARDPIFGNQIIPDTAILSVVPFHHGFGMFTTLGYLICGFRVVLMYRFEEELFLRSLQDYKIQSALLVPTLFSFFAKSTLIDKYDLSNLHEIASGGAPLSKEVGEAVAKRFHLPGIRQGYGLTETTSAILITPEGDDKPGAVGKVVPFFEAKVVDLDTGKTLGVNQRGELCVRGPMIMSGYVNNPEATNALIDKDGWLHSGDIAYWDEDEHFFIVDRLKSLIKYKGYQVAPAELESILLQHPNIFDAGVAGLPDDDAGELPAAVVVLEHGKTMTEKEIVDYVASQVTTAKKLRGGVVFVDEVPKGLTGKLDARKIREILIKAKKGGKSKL
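Biochemical qHTS of compounds, final roughly 60 µM downward over six points, against 10 nM purified firefly luciferase using Km concentrations of substrates (10 uM D-luciferin, 10 uM ATP) in Tris acetate pH 7.5 buffer; luminescence output.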
Luc counter – Kinase-Glo luciferase inhibition (counter-screen); Potency, µM (highest dose often 38.3 µM), for the others: at the top dose activity change, negative = inhibition, usual class: inhibitors; Kinase-Glo luciferase, ATP luminescence, 8 min; Q27757; 200,000 compounds, 0.28% hits; further: on the % scale 0 is the no-effect control and ±100 the full control effect; nearly all actives have a fitted effect of over 60% in size
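Kinase-Glo luciferase light output from ATP and luciferin was measured with 10 uM ATP, within the enzyme's linear range. Buffer: 50 mM imidazole pH 7.2, 50 mM KCl, 7 mM MgCl2, 0.01% Tween 20, 0.05% BSA; luminescence read after 8 min at ambient temperature.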
ELG1 genotoxic – inducers of genotoxicity in HEK293T ELG1-luciferase cells; Potency, µM (series often up to 46 µM), for inactives: at the top dose activity change, positive = activation, most hits filed as activators; 330,000 compounds, 1.3% hits; AID 504466; HEK293T ELG1-luciferase reporter, luminescence, 16 h; further: % of control where 0% means no effect; nearly all actives have a fitted effect of over 60% in size
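ELG1-luciferase HEK293T cells, 2,000/well; compound pinned in; 16 hr, 37 °C, 5% CO2; ONE-Glo, 30 min RT; luminescence on CCD imager.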
NPC1 prom act – activates the NPC1 promoter; AID 485313; Huh7 NPC1 promoter luciferase reporter, 24 h; Potency, µM (highest dose often 9.22 µM), for inactives: at the top dose activation, actives largely listed as activators; 320,000 compounds, 2.4% hits; further: % of control where 0% means no effect; nearly all actives have a fitted effect of over 60% in size
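Readout is luciferase luminescence, reflecting NPC1 promoter activation in stably transfected Huh7 cells after 24 h compound exposure at 37 °C in reduced-serum medium with 10% FBS.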
SMN2 splice up – enhancers of SMN2 splice variant expression | Potency, µM (titrated, usually from 46.1 µM), inactives show at the top dose activity change, positive = activation, actives largely listed as activators | 210,000 compounds, 2.8% hits | HEK293 SMN2-luciferase splicing reporter, luminescence, 30-36 h; further: % of control where 0% means no effect; nearly all actives have a fitted effect of over 55% in size
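HEK293 cells carry an SMN2 […]–luciferase reporter in which exon 7 inclusion puts luciferase in frame. Cells were plated 10-12 h before compound addition, then incubated 30-36 h at 37C. ONE-Glo luminescence was read; sodium butyrate at 4.5 mM final served as control.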
* marks the source's active call; other numbers are inactive results; ? = inconclusive; . = no result shown; [ ] = dose if it differs, or a comment. The call rests on the fitted dose curve; in most records, active means well fitted curve in the direction sought with a large enough effect; inconclusive means small, poorly fitted or top-dose-only effect, or another doubt; inactive means no such curve, though single readings can be large; an effect the other way counts as inactive or inconclusive. Potency means the concentration at half of the fitted maximal effect.

SMILES	Rab9 prom act	FLuc modulator	Luc counter	ELG1 genotoxic	NPC1 prom act	SMN2 splice up
CCN(CCCNC(=O)c1nn(-c2ccc(OC)cc2)c(=O)c2c1c1ccccc1n2C)c1ccccc1	.	1%	.	.	.	3%
CSc1nccc(N/N=C/c2ccccc2)n1	1.4µM*	2.7µM*	.	?	1.6µM*	.
CN(C)c1oc(/C=C/c2ccc(F)cc2)nc1C#N	.	?	.	.	.	25%
CCOc1ccc(C(=O)N(Cc2nc(-c3cccc(C)c3)no2)C(C)C)cc1	.	3%	.	.	.	.
COc1ccc(Cn2c(SCc3ccc(C(=O)NCc4ccccc4F)cc3)nc3cccnc32)cc1	.	-19%	.	.	.	-15%
CC(C)N1CCC2(CC1)N=C(c1ccc3c(c1)OCO3)CC(c1cc(Cl)ccc1O)N2 (stereo not given)	-1%	17µM*	5%	-16%	-4%	-23%
O=C1/C(=C/c2cccnc2)SC(=S)N1CC1CCCO1 (stereo not given)	-5%	?	1%	-4%	-5%	-3%
Cc1cc(C(=O)Nc2cccc([N+](=O)[O-])c2C)cs1	13%	-16%	.	10%	8%	.
CCOC(=O)c1c(S(=O)(=O)N2CCCC(C(=O)NCc3ccc(Cl)cc3)C2)c(C)n(C)c1C (stereo not given)	.	-14%	.	.	.	.
CCOC(=O)c1cc(-c2ccccc2)sc1NC(=O)c1ccc(OC)c(OC)c1	-6%	-20%	0%	-2%	-3%	-26%
O=C(NNC(=S)NCc1ccccc1)c1ccc2c(c1)OCO2	1%	-5%	0%	-4%	0%	0%
Cc1ccccc1CN1C(=O)c2ccccc2Sc2ccc(C(=O)NC(C)c3ccccc3)cc21 (stereo not given)	.	3%	.	.	.	.
NC(=O)N/N=C/c1ccc2cccc(OCc3ccccc3)c2n1	1%	19µM*	.	7%	-1%	.
CCOc1ccc2nc(N3CCCC(C(=O)N4CCN(CC)CC4)C3)sc2c1 (stereo not given)	?	21µM*	0%	13%	?	?
CC(=O)N1CCC2(CCCN(C(=O)Nc3cccc(C#N)c3)C2)CC1	.	.	-3%	.	.	7%
CCCSc1ncc(Cl)c(C(=O)N2CCN(c3cccc(Cl)c3)CC2)n1	.	-13%	.	.	.	-23%
O=C(Nc1ccc(N2CCOCC2)c(Cl)c1)c1ccc(Cl)cc1	29%	17µM*	2%	-16%	14%	-86%
CCOC(=O)c1cccc(-c2c(-c3ccccc3)ncc3cc(OC)c(OC)cc23)c1	-1%	?	.	4%	?	.
COC(=O)CC1Oc2ccc(F)cc2-n2cc(-c3ccc(C)cc3)nc21 (stereo not given)	.	-6%	.	.	.	-13%
Cc1ccc(OCCOc2ccc(Br)cc2)c([N+](=O)[O-])n1	?	9.5µM*	-2%	?	?	11µM*
Cc1cc(Nc2ccc(N(C)C)cc2)n2ncnc2n1	-2%	17µM*	.	10%	-1%	.
CCOc1ccc(NC(=O)CCc2c(C)nc3cc(-c4ccc(Cl)cc4)nn3c2C)cc1	.	6.7µM*	.	.	.	-17%
O=C(c1cc2c(s1)CCCC2)n1cccn1	-6%	21µM*	-4%	5%	-1%	-1%
COc1ccc(CC(=O)NCC(c2ccc(N(C)C)cc2)N2CCOCC2)cc1OC (stereo not given)	.	-2%	.	.	.	.
Cc1ccc(C(=O)Nc2nc(=O)n(C(=O)C3CC3)s2)cc1	-6%	19µM*	4%	0%	1%	19%
SMILES	Rab9 prom act	FLuc modulator	Luc counter	ELG1 genotoxic	NPC1 prom act	SMN2 splice up
CCC(C)NC(=O)c1ccc2c(Cl)c3c(nc2c1)CCC3 (stereo not given)	2.5µM*	4.8µM*	.	?	2.8µM*	.
Cc1ccc2c(COC(=O)C34CC5CC(CC(C5)C3)C4)cc(=O)oc2c1	4µM*	?	-3%	?	?	21%
O=C(COC(=O)c1ccccn1)c1cccc(Br)c1	-5%	19µM*	.	-1%	?	.
O=C(COc1cccc(Br)c1)N/N=C1\CCCc2ccccc21	15%	?	-2%	9%	7%	10%
CCOC(=O)C1(CCc2ccccc2)CCN(C2Cc3ccccc3C2)CC1	?	15µM*	-2%	-21%	?	.
CCCCn1c(=O)c2oc3ccccc3c2n(Cc2ccccc2C)c1=O	.	1%	.	.	.	.
Cc1ccc(OCC(=O)O/N=C(\N)c2ccccn2)cc1	2.5µM*	13µM*	-13%	?	4µM*	13µM*
Cc1cc(/C=C2\NC(=S)NC2=O)c(C)n1-c1cccnc1	?	9.5µM*	.	10%	21%	.
Cc1ccccc1NC(=O)c1csc2c1CCCC2	29%	19µM*	-15%	26µM*	?	?
O=C(CCS(=O)(=O)c1cccc2nonc12)Nc1ccc(F)cc1F	.	-1%	.	.	.	.
O=C1CCCC/C1=C/Nc1ccc(C(=O)O)cc1	?	12µM*	-15%	10%	25%	-27%
COc1ccc(OCCSc2n[nH]c(N)n2)cc1	2%	-7%	-8%	?	-2%	-33%
Cc1ccc(-c2nnc(SCCC(=O)N3CCOCC3)o2)cc1	26%	19µM*	0%	8%	21%	14%
O=C(COC(=O)C1CCN(S(=O)(=O)c2cccs2)CC1)Nc1ccccc1	1%	-2%	0%	0%	-5%	10%
CC(C)(C)NCCOc1ccc2ccccc2c1	-3%	-1%	-2%	0%	-2%	-4%
O=C(CNC(=O)c1ccco1)NCC(=O)OCc1c(F)cccc1Cl	11%	5%	.	3%	-2%	.
O=C(Nc1ccc(-c2nc3cccnc3s2)cc1)c1ccc(Br)o1	4µM*	?	-3%	2.9µM*	2.8µM*	3.2µM*
CC(C)CN1C(=O)c2ccc(NC(=O)c3cccs3)cc2C1=O	?	9.5µM*	-5%	28%	29%	21%
Cc1ccc2nc(N3C(=O)C(O)=C(C(=O)c4cc5ccccc5o4)C3c3cccs3)sc2c1 (stereo not given)	21%	4.8µM*	-1%	?	27%	9%
O=C(Nc1cc(Cl)ccc1N1CCOCC1)c1ccc(Br)o1	0.56µM*	0.85µM*	.	1.2µM*	3.2µM*	.
CC(C)c1ccc(NC(=O)C2CC3CCC2C3)cc1 (stereo not given)	3.2µM*	11µM*	.	21µM*	3.5µM*	.
CCc1ccccc1NC(=O)CSc1ncc(S(=O)(=O)c2ccccc2)c(=O)[nH]1	.	?	.	.	.	-1%
CC(=O)c1ccc(OC(=O)c2cccs2)cc1	-4%	12µM*	-7%	-7%	5%	10%
CCc1cccc(NC(=O)C(NS(=O)(=O)c2ccc3nc(C)sc3c2)C(C)C)c1 (stereo not given)	.	-3%	.	.	.	16%
COc1ccc(NS(=O)(=O)c2ccc(NS(=O)(=O)c3ccc4c(c3)OCCO4)cc2)cc1	.	?	.	.	.	-4%
CCc1ccc(-n2c(C)nc3cc(C(=O)NCCc4ccccc4)ccc32)cc1	.	0%	.	.	.	.

High-throughput results from PubChem.
